What all share (assay): NCI-60 one-dose screen, 48 h (100 = growth as untreated, 0 = no growth, -100 = all killed)
The subject of one assay is NCI-H23 lung. Conditions: 10 µM unless noted.
In a further assay the test system is NCI-H226 lung. Particulars: 10 µM unless noted.
For the next assay, the system named is NCI-H322M lung. Conditions: 10 µM unless noted.
The test system of the next assay is NCI-H460 lung. Conditions: 10 µM unless noted.
Another assay concerns HOP-92 NSCLC. Conditions: 10 µM.
The subject of the next assay is NCI-H522 lung. Particulars: 10 µM.
The subject of another assay is A549/ATCC NSCLC. Conditions: 10 µM unless noted.
The next assay deals with 786-0 renal. Particulars: 10 µM unless noted.
The next assay concerns COLO 205 colon. Conditions: 10 µM unless noted.
A further assay deals with DU-145 prostate. Particulars: 10 µM unless noted.
In another assay the test system is K-562 leukemia. Particulars: 10 µM unless noted.
A further assay deals with MALME-3M melanoma. Conditions: 10 µM unless noted.
Another assay deals with MDA-MB-231 breast. Conditions: 10 µM unless noted.
In a further assay the test system is RXF 393 renal. Conditions: 10 µM unless noted.
A further assay relates to SF-268 CNS. Conditions: 10 µM unless noted.
Another assay has as its system SF-295 CNS. Particulars: 10 µM unless noted.
The test system of the next assay is SF-539 CNS. Particulars: 10 µM unless noted.
The test system of another assay is UACC-257 melanoma. Particulars: 10 µM unless noted.
A further assay deals with HOP-62 NSCLC. Particulars: 10 µM unless noted.
A further assay deals with M14 melanoma. Particulars: 10 µM unless noted.

Each structure is given as a SMILES string. The panel holds about 83,000 compounds, 20% with a hit somewhere; the sample as a whole holds those more often.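 Cells were grown in 96-well plates and exposed to the test compound at a single concentration for 48 hours; results are reported as percent growth, with values below 10 considered active.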 Values without a mark were called inactive. Activity calls are given as the source filed them.

`C[C@H]1C[C@@H](n2cnc3c(N)nccc32)[C@H](O)[C@@H]1O`: the growth was 128% with NCI-H23 lung; 105% in the assay with NCI-H226 lung; 110% with NCI-H322M lung; 80.8% in the assay on NCI-H460 lung; 83.3% in the assay on HOP-92 NSCLC; 151% in the assay on NCI-H522 lung. Moreover, the growth was 98.6% in the assay with A549/ATCC NSCLC; 95.6% in the assay on 786-0 renal; 109% with COLO 205 colon; 84% with DU-145 prostate; 69.6% with K-562 leukemia; 110% in the assay on MALME-3M melanoma. Also, the growth is 89.9% with MDA-MB-231 breast; 7.03% (active) with RXF 393 renal; 97.9% with SF-268 CNS; 96.5% in the assay on SF-295 CNS; 67.9% in the assay with SF-539 CNS; 89.3% with UACC-257 melanoma.

With `Nc1nc(-c2cccc(Br)c2)cc(-c2cc3ccccc3oc2=O)n1`, the growth in the assay on NCI-H23 lung was 96.1%; with NCI-H226 lung, 91.5%; in the assay on NCI-H322M lung, 115%; with HOP-62 NSCLC, 90.9%; with A549/ATCC NSCLC, 97.2%; with 786-0 renal, 105%. In addition, the growth with COLO 205 colon is 113%; in the assay with DU-145 prostate it was 111%; in the assay with K-562 leukemia, 104%; in the assay on MALME-3M melanoma, 123%; in the assay on MDA-MB-231 breast, 104%; in the assay on RXF 393 renal, 110%. The growth was 100% with SF-268 CNS; 131% in the assay with SF-295 CNS; 110% in the assay on SF-539 CNS; 106% with UACC-257 melanoma; 103% in the assay on M14 melanoma.

`O=C1CSC(c2ccccc2Cl)N1c1nnc(-c2ccncc2)o1` (stereo unspecified): the growth is 85.9% in the assay on NCI-H23 lung; 93.9% in the assay with NCI-H226 lung; 105% in the assay on NCI-H322M lung; 90.2% in the assay on HOP-62 NSCLC; 95.9% in the assay on HOP-92 NSCLC; 101% with A549/ATCC NSCLC. For the same compound, the growth in the assay on 786-0 renal is 93.6%; in the assay on DU-145 prostate, 106%; in the assay on K-562 leukemia it was 104%; with MALME-3M melanoma, 120%; in the assay with MDA-MB-231 breast, 97.7%; in the assay on RXF 393 renal, 101%. Besides, the growth in the assay with SF-268 CNS is 99.5%; with UACC-257 melanoma, 98.2%; in the assay on M14 melanoma, 96.8%.

With `CCCCCC(=C/c1ccccc1)/C=N/N=C(N)N`, the growth with NCI-H23 lung is 44.6%; in the assay with NCI-H226 lung it was 66%; in the assay on NCI-H322M lung, 20.3%; in the assay with HOP-62 NSCLC, -4.74% (active); in the assay with NCI-H522 lung, -65.3% (active); with 786-0 renal, -65.4% (active). For the same compound, the growth in the assay with COLO 205 colon is -93.9% (active); with K-562 leukemia it was 5.26% (active); in the assay with MALME-3M melanoma, 37%; in the assay on RXF 393 renal it was -31.3% (active); in the assay on SF-295 CNS it was -64.3% (active); in the assay on SF-539 CNS it was 45.5%. In addition, the growth in the assay on M14 melanoma is -64.5% (active).

Turning to `O=C(/C=C/c1ccc(Cl)cc1)c1ccc(Cl)cc1`, the growth with NCI-H23 lung was 94.8%; in the assay with NCI-H226 lung, 100%; in the assay on NCI-H322M lung, 91.3%; in the assay on HOP-62 NSCLC, 102%; in the assay with A549/ATCC NSCLC, 95.5%; with 786-0 renal, 83.4%. The growth in the assay with COLO 205 colon is 113%; in the assay on DU-145 prostate, 101%; with K-562 leukemia it was 73.9%; in the assay on MALME-3M melanoma, 91.8%; in the assay on MDA-MB-231 breast, 118%; in the assay with RXF 393 renal, 96%. Further, the growth was 98.3% in the assay on SF-268 CNS, 104% with SF-539 CNS, 103% in the assay with UACC-257 melanoma and 100% with M14 melanoma.

As for `CCOC(=O)/C(C#N)=C(/CC)OCC`, the growth in the assay with NCI-H23 lung is 110%; with NCI-H226 lung it was 102%; with NCI-H322M lung, 92.2%; in the assay on HOP-62 NSCLC it was 104%; with A549/ATCC NSCLC, 104%; in the assay on 786-0 renal, 103%. For the same compound, the growth was 113% in the assay on COLO 205 colon; 106% in the assay with DU-145 prostate; 89% with K-562 leukemia; 92.6% in the assay with MALME-3M melanoma; 107% in the assay with MDA-MB-231 breast; 114% with RXF 393 renal. In addition, the growth in the assay with SF-268 CNS was 93.1%; with SF-295 CNS, 101%; with SF-539 CNS, 113%; in the assay with UACC-257 melanoma, 99.9%; with M14 melanoma, 95.5%.

Consider `Br/C(=N\Nc1nn[nH]n1)c1ccccc1`, for which the growth in the assay with NCI-H23 lung was 98.9%; in the assay with NCI-H226 lung it was 90.6%; in the assay on NCI-H322M lung, 96.3%; in the assay with HOP-62 NSCLC, 98%; with 786-0 renal, 92.2%; in the assay on COLO 205 colon it was 104%. Further, the growth in the assay on DU-145 prostate was 119%; with K-562 leukemia, 110%; in the assay on MALME-3M melanoma, 104%; in the assay on MDA-MB-231 breast it was 96.4%; in the assay with RXF 393 renal, 96.3%; in the assay with SF-268 CNS, 114%. The growth was 101% in the assay on SF-295 CNS, 96.7% with SF-539 CNS and 99% in the assay on M14 melanoma.

In the case of `C=CN(C)S(C)(=O)=O`, the growth in the assay with NCI-H23 lung is 32.2%; in the assay on NCI-H226 lung it was 91.2%; in the assay on NCI-H322M lung it was 39.5%; in the assay on HOP-62 NSCLC, 22.6%; in the assay with A549/ATCC NSCLC it was 34.5%; with 786-0 renal, 39.5%. In addition, the growth in the assay with COLO 205 colon is 111%; in the assay on DU-145 prostate, 18.5%; in the assay with K-562 leukemia it was 21.9%; in the assay with MALME-3M melanoma it was 28.3%; in the assay on MDA-MB-231 breast it was 46.2%; in the assay with RXF 393 renal it was -9.3% (active). Besides, the growth with SF-268 CNS was 36.5%; in the assay on SF-295 CNS, 8.18% (active); with SF-539 CNS, 4.91% (active); with UACC-257 melanoma, 35.5%; in the assay on M14 melanoma, 28.8%.

`COc1ccc(-c2cc(C#N)c(NNC(C)=O)[nH]2)cc1`: the growth in the assay on NCI-H23 lung was 91.4%; in the assay with NCI-H226 lung, 104%; in the assay with NCI-H322M lung it was 117%; in the assay on NCI-H460 lung, 128%; in the assay with HOP-92 NSCLC, 178%; in the assay with NCI-H522 lung, 107%. Moreover, the growth with A549/ATCC NSCLC was 115%; in the assay with 786-0 renal, 95.3%; in the assay with COLO 205 colon, 129%; in the assay with DU-145 prostate it was 123%; in the assay with K-562 leukemia it was 47.5%; with MALME-3M melanoma, 106%. Moreover, the growth was 106% in the assay with MDA-MB-231 breast; 118% with RXF 393 renal; 122% in the assay on SF-268 CNS; 101% in the assay on SF-295 CNS; 112% in the assay with SF-539 CNS; 108% in the assay on UACC-257 melanoma.

These data come from PubChem BioAssay (NCI).
